Compound activity as filed in PubChem BioAssay.
Only some compounds are listed: those with a hit (about 9.4% of all), similar ones and a draw of the others.
SARS PLpro yeast = blocks SARS-CoV papain-like protease in a yeast assay; S. cerevisiae expressing SARS-CoV PLpro, growth rescue; Potency, µM (titrated, usually from 32.9 µM), most hits filed as activators; 330,000 tested, 0.19% active; AID 485353; calls by dose curve; also: nearly all actives have a fitted effect of over 55% in size
Pf growth 48h = P. falciparum growth inhibition at 48 hours (one generation); Potency, µM (doses to about 28.7 µM), actives largely listed as inhibitors; 310,000 tested, 5.9% active; AID 504832; P. falciparum luciferase growth in erythrocytes, 48 h
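Luciferase-expressing parasites in RBCs, 2% Hct / 0.1% parasitemia final; RPMI 1640 + 0.5% Albumax; 37 C, 5% CO2, one generation; luminescence read-out, lower signal = inhibition.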
AMA1 RON2 block = inhibitors of Plasmodium falciparum AMA1-RON2 interaction; 360,000 tested, 0.2% active; AID 720542; AlphaScreen AMA1-biotinylated RON2 peptide binding; Potency, µM (titrated, usually from 58.2 µM), usual class: inhibitors; also: nearly all actives have a fitted effect of over 45% in size
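AMA1 (3D7) with his tag at 25 nM final met compounds first, then biotinylated RON2 peptide at 25 nM; detection used donor plus acceptor beads, 10 µg/mL apiece, read by AlphaScreen after 30 min at room temperature.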
Pf growth 96h = P. falciparum growth inhibition at 96 hours | P. falciparum luciferase reporter growth, 96 h | Potency, µM (highest dose often 28.7 µM), hits mostly inhibitors | 320,000 tested, 6.9% active | AID 504834
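Delayed-death screen, second-generation endpoint: infected erythrocytes, 2% hematocrit, 0.05% parasitemia final; 96 hours at 37 C, 5% CO2; luciferase detection reagent; luminescence decrease equals reduced growth.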
A number is an active result; 0 = inactive; ? = inconclusive; - = not tested or not shown; [ ] = another dose, or the depositor's remark. Unless noted, calls follow the shape of the dose curve; as a rule, active = well fitted curve in the direction sought with a large enough effect; inconclusive = small, poorly fitted or top-dose-only effect, or another doubt; inactive = no such curve, though single readings can be large; an effect the other way counts as inactive or inconclusive.

SMILES	SARS PLpro yeast	Pf growth 48h	AMA1 RON2 block	Pf growth 96h
Cc1cccc(C(=O)O/N=C(\N)Cc2cccc3ccccc23)c1	0	3.3µM	0	?
COc1ccc(C2NC(=O)CS2)cc1OC (stereo not drawn)	0	0	0	0
CCOC(=O)c1oc2ccccc2c1NC(=O)Cc1cccs1	0	0	0	?
CC(C)CNC(=O)COc1ccccc1[N+](=O)[O-]	0	0	0	0
O=C(Cn1ccccc1=S)c1ccc(Cl)c(Cl)c1	-	-	0	-
NC(N)=Nc1nc(-c2ccccc2)c2ccccc2n1	0	12µM	0	0
O=C1CS/C(=N/N=C2C3CC4CC(C3)CC2C4)N1	0	0	0	13µM
COc1ccc(-n2c(C)nn(C)c2=O)cc1	0	0	0	?
CCC(C)C1NC(=O)C(Cc2ccc(O)cc2)NC(=O)C(N)CSSCC(C(=O)N2CCCC2C(=O)NC(CC(C)C)C(=O)NCC(N)=O)NC(=O)C(CC(N)=O)NC(=O)C(CCC(N)=O)NC1=O (stereo not drawn)	-	0	-	?
Cc1ccc2nc3c(c(Nc4cccc(O)c4)c2c1)CCC3	0	5.22µM	0	0
CN(C)/C=N/C(=S)Nc1ccccc1	0	0	0	0
Cc1ccc(NC(=O)C2CCN(S(=O)(=O)c3cccs3)CC2)c(O)c1	0	?	0	?
O=C1c2ccccc2C(=O)c2[nH]c(=O)[nH]c21	0	-	0	1.7µM
CCN(CC)CCOC(=O)c1ccc(N/C=C(/C#N)c2nc(-c3ccc(OC)c(OC)c3)cs2)cc1	0	?	28µM	?
Cn1c(=O)[nH]c(=O)c2c1nc(N1CCCC1)n2CC(O)COc1ccccc1 (stereo not drawn)	0	-	0	?
CN(CC(=O)Nc1cccc(F)c1)C(=O)/C=C/c1ccc(Br)s1	0	0	0	0
CC(=O)C1=C(c2ccccc2)N(C(C)=O)n2c(C)nnc2S1	0	2.33µM	0	0
Cc1ccc(NC(=O)NCc2cccnc2)cc1C	0	0	0	0
CCn1c2ccccc2c2nnc(SCC(=O)Nc3c(C)n(C)n(-c4ccccc4)c3=O)nc21	0	?	0	12µM
CN1CCC(N(C)S(=O)(=O)c2ccc(NC(=O)Cc3ccc(F)cc3)cc2)CC1	0	0	0	?
CC(=O)N1CCN(c2ccc(NC(=O)c3ccc(Br)o3)cc2Cl)CC1	0	?	0	?
CCOc1ccccc1N1CCN(C(=O)c2ccc(S(=O)(=O)Nc3ccccc3)cc2)CC1	0	?	0	9.28µM
CS(=O)(=O)N(CC(=O)NCCSCc1c(F)cccc1Cl)c1ccc2c(c1)OCO2	0	12µM	0	0
O=C(NCCOC(=O)c1ccc([N+](=O)[O-])cc1)c1cccnc1	0	0	0	0
CCC1CCCCN1CC(O)Cn1c2ccccc2n2c(=O)cc(C)c(C#N)c12 (stereo not drawn)	0	?	0	4.7µM
SMILES	SARS PLpro yeast	Pf growth 48h	AMA1 RON2 block	Pf growth 96h
CCN(Cc1ccc(NC(C)=O)cc1)CC1CCCN(CCc2cccc(OC)c2)C1 (stereo not drawn)	0	11.7µM	0	11.7µM
O=C(CSc1nc(-c2ccncc2)nn1CC(=O)N1CCCCC1)NC1CCCC1	0	0	3.8µM	0
Cc1cc(Nc2ccccc2)nc2cc(O)ccc12	0	0.33µM	0	0
O=C(CCCCn1c(=O)c2ccccc2n(Cc2ccc(Cl)cc2)c1=O)NCc1ccco1	0	12µM	0	0
c1ccc(-n2cnc3ccccc32)nc1	0	0	0	0
O=C(NCC(=O)N(c1ccc2c(c1)OCO2)C(C(=O)NC1CCCC1)c1ccncc1)c1ccco1 (stereo not drawn)	0	0	39.8µM	0
CCCCN(C(=O)C1=NN(c2ccccc2)C(=O)CC1)c1c(N)n(CCC)c(=O)[nH]c1=O	0	-	0	-
COc1ccc(Nc2nc(NCC3CCCO3)c3ccccc3n2)c(OC)c1 (stereo not drawn)	0	?	?	0
CN(C)CC(CCC(CN(C)C)C(O)(c1ccccc1)c1ccccc1)C(O)(c1ccccc1)c1ccccc1 (stereo not drawn)	0	1.85µM	0	1.85µM
O=[N+]([O-])c1cccc2cnccc12	-	-	0	-
CCc1ccc2nc3nc(C)cc(C)c3c(N)c2c1	0	?	0	1.7µM
COc1cccc(CSc2nc3cc4c(cc3cc2C)OCCO4)c1	0	0	0[11.6 µM]	5.9µM
O=C(Nc1cccc(-n2cnnn2)c1)c1cc(Cl)nc(Cl)c1	0	9.3µM	0	4.7µM
O=S(=O)(c1ccccc1OC(F)(F)F)N1CCN(c2ccnc3cc(Cl)ccc23)CC1	0	9.28µM	0	2.33µM
COc1ccccc1NC(=O)C(C)OC(=O)CC1CCCCC1 (stereo not drawn)	0	13µM	0	?
C=CCNC(=O)c1cccc2c1C(=O)c1ccc(N3CCCC3)cc1S2(=O)=O	0	-	0	-
COc1ccc(C(=O)CSc2nnc(-c3ccco3)n2C)cc1	0	0	0	-
COC(=O)C(=Cc1ccccc1[N+](=O)[O-])C(=O)OC	0	?	0	9.3µM
COc1ccc(CCn2c(C(C)C)nc3oc4ccccc4c(=O)c3c2=O)cc1	0	8.3µM	0	6.6µM
O=C1C(=Cc2cn(-c3ccccc3)nc2-c2ccc(OCc3ccccc3)cc2)SC(=S)N1CCS(=O)(=O)O	-	-	0	-
C=CCOC(=O)c1[nH]c2c(c1C)C(=O)CC(c1cc(OC)c(OC)c(OC)c1)C2 (stereo not drawn)	0	9.3µM	0	12µM
Cc1ccc(C(=O)CN(C(=O)c2ccc(Cl)cc2)N2C(=O)CCC2=O)cc1	0	0	0	0
CCn1c(=S)[nH]c2c(c1=O)C(C)(C)Cc1ccccc1-2	0	0	0	0
Cc1nn(Cc2ccccc2)c(C)c1C=C1C(=O)NC(=O)NC1=O	0	0	0	8.28µM
CCCN1C(=O)/C(=N\OCC(=O)NC23CC4CC(CC(C4)C2)C3)c2ccccc21	0	15µM	0	?
SMILES	SARS PLpro yeast	Pf growth 48h	AMA1 RON2 block	Pf growth 96h
Cc1cccc(Nc2nnc(SCC(=O)c3c(N)n(C4CC4)c(=O)[nH]c3=O)s2)c1	0	0	0	6.6µM
O=C(COc1ccc(Cl)cc1)NCc1nnc2c3ccccc3c(-c3ccccc3)nn12	0	0	0	13µM
c1ccc(CCNc2c3c(nc4ncnn24)CCC3)cc1	0	1.47µM	0	0
CCOC(=O)c1ccc2c(c1)[nH]c(=S)n2CC	0	0	0	0
CCCCCCOc1ccc(N2C(=O)CC(N(CCc3ccc(S(N)(=O)=O)cc3)C(C)=O)C2=O)cc1 (stereo not drawn)	0	?	0	0
CC(C)N1CCC2(CC1)Oc1ccc(Br)cc1C1CC(c3cccnc3)=NN12 (stereo not drawn)	0	?	0	13µM
